Test results from PubChem BioAssay (Tox21).
Results filed as inconclusive are left out. A call without a number means that no potency is given here. The source made the active and inactive calls. The call rests on the fitted dose curve; in most records, active means well fitted activation curve with a large enough effect in the repeat runs; inconclusive means weak or mixed curves; inactive means no such curve, though single readings can be large or run the other way. Residues, ends and D or L forms follow the SMILES beside them.

molecular target: Aryl hydrocarbon receptor (Homo sapiens) (UniProt P35869); assay: qHTS assay to identify small molecule that activate the aryl hydrocarbon receptor (AhR) signaling pathway (AID 743085); conditions: HepG2 AhR-luc (HG2L7.5c1), luciferase, 24 h; series mostly up to 70.3 µM; further: nearly all actives have a fitted effect of over 15% in size;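 on activation: HG2L7.5c1 human HepG2 liver cells with stably integrated DRE-driven firefly reporter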
Description: U.S. Tox21 Program National Center for Advancing Translational Sciences [NCATS] NIH Chemical Genomics Center [NCGC] U.S. Environmental Protection Agency [EPA] National Institutes of Environmental Health Sciences [NIEHS] National Toxicology Program [NTP] U.S. Food and Drug Administration [FDA] Tox21 Assay overview: The Aryl hydrocarbon Receptor (AhR), a member of the family of basic helix-loop-helix transcription factors, is crucial to adaptive responses to environmental changes. AhR mediates cellular responses to environmental pollutants such as aromatic hydrocarbons through induction of phase I and II enzymes but also interacts with other nuclear receptor signaling pathways. A cell based HepG2-AhR-luc assay (HG2L7.5c1 cell line, developed by Dr. Michael S. Denison, University of California at Davis, was used to assess the activation of AhR. HepG2 (human hepatocellular carcinoma) cells were stably transfected with an Ah receptor-responsive firefly luciferase reporter gene plasmid containing 20 dioxin responsive elements and luciferase reporter gene. Increased luciferase activity can be used to identify the compounds that induce AhR activation.
Tox21 Assay Protocol Summary: 4000 cells in 5 uL/well were dispensed into white wall/solid bottom 1536-well plates using a Multidrop Combi (Thermo Fisher Scientific Inc., Waltham, MA) dispenser. After the assay plates were incubated at 37C for 5 h, 23 nL of compound or DMSO vehicle was transferred to the assay plates by a pintool station (Kalypsys, San Diego, CA). The plates were incubated at 37C for 24 hr. After 1 ul/well of CellTiter-Fluor reagent (Promega, Madison, WI) was added into the assay plates using a Flying Reagent Dispenser (FRD) (Aurora Discovery, CA), the assay plates were incubated at 37C for 30 min. The fluorescence intensity in the plates was measured using a ViewLux plate reader (PerkinElmer, Shelton, CT), followed by the addition of 4 uL of ONE-Glo Luciferase Assay reagent (Promega) using an FRD (Aurora Discovery). After the assay plates were incubated at room temperature for 30 min, luminescence intensity was measured using a ViewLux plate reader (Perkin Elmer).
Potency means the concentration at half of the fitted maximal effect.

Sequence of Aryl hydrocarbon receptor (Homo sapiens) (P35869 whole entry, looked up): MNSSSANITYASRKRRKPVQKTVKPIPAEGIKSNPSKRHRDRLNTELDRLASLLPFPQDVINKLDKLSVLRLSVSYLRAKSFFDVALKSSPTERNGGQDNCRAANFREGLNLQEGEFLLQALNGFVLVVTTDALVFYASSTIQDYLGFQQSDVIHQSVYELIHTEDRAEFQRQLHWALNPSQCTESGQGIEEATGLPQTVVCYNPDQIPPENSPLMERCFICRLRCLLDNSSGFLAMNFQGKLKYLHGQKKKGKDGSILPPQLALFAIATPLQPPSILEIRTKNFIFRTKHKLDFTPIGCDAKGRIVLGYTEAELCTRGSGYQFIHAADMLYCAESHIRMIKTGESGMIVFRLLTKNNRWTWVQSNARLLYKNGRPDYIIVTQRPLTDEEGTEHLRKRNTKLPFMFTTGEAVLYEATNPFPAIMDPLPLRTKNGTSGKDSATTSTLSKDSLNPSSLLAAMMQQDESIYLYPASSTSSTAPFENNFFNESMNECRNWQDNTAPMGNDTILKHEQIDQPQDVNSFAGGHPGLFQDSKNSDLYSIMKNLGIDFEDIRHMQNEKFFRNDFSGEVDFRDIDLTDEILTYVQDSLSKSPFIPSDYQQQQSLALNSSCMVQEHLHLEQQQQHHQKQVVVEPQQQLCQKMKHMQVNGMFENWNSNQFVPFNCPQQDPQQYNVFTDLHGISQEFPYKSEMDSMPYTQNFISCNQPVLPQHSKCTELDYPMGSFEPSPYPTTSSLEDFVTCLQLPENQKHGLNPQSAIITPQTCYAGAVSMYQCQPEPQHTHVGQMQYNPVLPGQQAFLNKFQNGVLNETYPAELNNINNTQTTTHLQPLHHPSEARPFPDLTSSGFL

Compound | Potency
COc1cc(/C=C/C(=O)CC(=O)/C=C/c2ccc(O)c(OC)c2)ccc1O | inactive
CC1(C)S[C@@H]2[C@H](NC(=O)[C@H](N)c3ccc(O)cc3)C(=O)N2[C@H]1C(=O)O | inactive
Cc1cnc(C(=O)O)c[n+]1[O-] | inactive
N#Cc1nc(Cl)c(Cl)c(Cl)c1Cl | inactive
Nc1nc(NC2CC2)c2ncn([C@@H]3C=C[C@@H](CO)C3)c2n1 | 8.41 µM (active)
CCN1CCCC1CNC(=O)c1cc(S(=O)(=O)CC)ccc1OC (stereo not given) | inactive
CCOC(=O)Cc1ccc(-c2ccccc2)cc1 | inactive
CN1CCN(CCCN2c3ccccc3Sc3ccc(C(F)(F)F)cc32)CC1 | inactive
CC(=O)N(C)C | inactive
C/C=C/C1=C(C(=O)O)N2C(=O)[C@@H](NC(=O)[C@H](N)c3ccc(O)cc3)[C@H]2SC1 | inactive
Cc1c(N)nc([C@H](CC(N)=O)NC[C@H](N)C(N)=O)nc1C(=O)N[C@H](C(=O)N[C@H](C)[C@@H](O)[C@H](C)C(=O)N[C@H](C(=O)NCCc1nc(-c2nc(C(=O)NCCCCN=C(N)N)cs2)cs1)[C@@H](C)O)[C@@H](O[C@@H]1O[C@@H](CO)[C@@H](O)[C@H](O)[C@@H]1O[C@H]1O[C@H](CO)[C@@H](O)[C@H](OC(N)=O)[C@@H]1O)c1cnc[nH]1 | inactive
NS(=O)(=O)c1cc(Cl)c(Cl)c(S(N)(=O)=O)c1 | inactive
C=CC1=C(C(=O)O)N2C(=O)[C@@H](NC(=O)/C(=N\O)c3csc(N)n3)[C@H]2SC1 (stereo in doubt) | inactive
CC(C)C[C@@H](NC(=O)[C@@H](O)[C@H](N)Cc1ccccc1)C(=O)O | inactive
C=C(Nc1ccc(OCC)cc1)Nc1ccc(OCC)cc1 | inactive
O=P(O)(O)OP(=O)(O)OP(=O)(O)O | inactive
S=C1NC=NC2N=CNC12 (stereo not given) | 30.6 µM (active)
CCCOC(=O)c1ccccc1O | inactive
CC(C)=CCC/C(C)=C/CC/C(C)=C/CC/C=C(\C)CC/C=C(\C)CCC=C(C)C | inactive
C[N+]1(CCCCC[N+]2(C)CCCC2)CCCC1 | inactive

Compound | Potency
CCCCCCCCCCCCCC(=O)OCC(COP(=O)([O-])OCC[N+](C)(C)C)OC(=O)CCCCCCCCCCCCC (stereo not given) | inactive
COc1cccc(-c2ccc(/C=C\CN3CCCCCC3)cc2Cl)c1 | inactive
CC(O)(c1ccc(Cl)cc1)c1ccc(Cl)cc1 | inactive
C[C@@H]1O[C@@H](OC[C@H]2O[C@@H](Oc3c(-c4ccc(OCCO)c(OCCO)c4)oc4cc(OCCO)cc(O)c4c3=O)[C@H](O)[C@@H](O)[C@@H]2O)[C@H](O)[C@H](O)[C@H]1O | inactive
O=C1CCC(c2ccc(-n3ccnc3)cc2)=NN1 | 5.96 µM (active)
CCCCCCCCCCCCCCCC(=O)OC[C@H](COP(=O)([O-])OCC[N+](C)(C)C)OC(=O)CCCCCCCCCCCCCCC | inactive
N=C(N)n1cccn1 | inactive
CC(C)[C@H](NC(=O)[C@H](CC(=O)O)NC(=O)[C@H](CCCCN)NC(=O)[C@@H](N)CCCN=C(N)N)C(=O)N[C@@H](Cc1ccc(O)cc1)C(=O)O (H-RKDVY-OH) | inactive
OCC1(CO)COC(C(Cl)(Cl)Cl)OC1 | inactive
CSCCC(N)C(=O)O (stereo not given) | inactive
Cc1cc(F)ccc1-c1cc(N2CC[C@@H](O)[C@H]2CO)ncc1N(C)C(=O)C(C)(C)c1cc(C(F)(F)F)cc(C(F)(F)F)c1 | inactive
CC1(C)S[C@@H]2[C@H](N3C(=O)C(c4ccccc4)NC3(C)C)C(=O)N2[C@H]1C(=O)O (stereo not given in full) | inactive
CCCCCCOC(=O)c1cccnc1 | inactive
NC(=O)CC[C@@H]1NC(=O)[C@H](Cc2ccccc2)NC(=O)[C@H](Cc2ccc(O)cc2)NC(=O)[C@@H](N)CSSC[C@@H](C(=O)N2CCC[C@H]2C(=O)N[C@@H](CCCN=C(N)N)C(=O)NCC(N)=O)NC(=O)[C@H](CC(N)=O)NC1=O | inactive
CN[C@@H]1[C@@H](O[C@H]2O[C@H](CO)[C@@H](N)[C@H](O)[C@H]2O)O[C@H]2C[C@@H](N)[C@@H](O[C@H]3[C@H](O)[C@@H](O)[C@H](N)C[C@@H]3N)O[C@@H]2[C@@H]1O | inactive
OCl | inactive
CN[C@H](CC(C)C)C(=O)N[C@H]1C(=O)N[C@@H](CC(N)=O)C(=O)N[C@H]2C(=O)N[C@H]3C(=O)N[C@H](C(=O)N[C@@H](C(=O)O)c4cc(O)cc(O)c4-c4cc3ccc4O)[C@H](O)c3ccc(c(Cl)c3)Oc3cc2cc(c3O[C@@H]2O[C@H](CO)[C@@H](O)[C@H](O)[C@H]2O[C@H]2C[C@](C)(N)C(O)[C@H](C)O2)Oc2ccc(cc2Cl)[C@H]1O (stereo not given in full) | inactive
Cc1ccc(C(C)(C)c2ccc(C)cc2)cc1 | inactive
C/C(=C\C(=O)OCCCCCCCCC(=O)O)C[C@@H]1OC[C@H](C[C@@H]2O[C@H]2[C@@H](C)[C@H](C)O)[C@@H](O)[C@H]1O | inactive
Nc1cc(Cl)c(NC2=NCCN2)c(Cl)c1 | inactive
